From PubChem BioAssay
Autofluor 339 – intrinsic fluorescence of library compounds, ex339/em460 – biochemical, MLSMR library, data from DPM-DC assay, artefact control, profiling panel; compound autofluorescence, ex339/em460 nm, NADH buffer; hits give high values; 1 = no-compound wells, NADH background; fluorescence fold increase at 10 µM; AID 709; hit rate 5.5% among 65,000;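 active = at 10 µM, mean starting fluorescence two-fold or more over control wells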;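 note: signal is the first read of a kinetic run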
NADH coupling – inhibition of NAD/NADH coupling enzymes, library profiling; coupled PK/LDH NADH assays, four targets; hit rate 0.02% among 65,000; AID 774; IC50, µM (titrated, usually from 10 µM);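 active = single-dose screening hits from any of four coupled enzyme assays that gave an IC50 when retested across doses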;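 note: the DPM-DC format reads NADH fluorescence rather than 340 nm absorbance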
Spn DPM-DC inh – S. pneumoniae DPM-DC inhibition; purified DPM-DC, PK/LDH coupled NADH fluorescence; calls only at 10 µM; hit rate 0.49% among 65,000;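 active = the 320 compounds with the highest percent inhibition in the single-dose primary screen, excluding strongly autofluorescent ones, cut at about 32% in these data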;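 note: kinetic rate of NADH fluorescence loss reporting ADP formed by the decarboxylase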
MK inhibit – S. pneumoniae mevalonate kinase inhibition; purified MK, PK/LDH-coupled NADH absorbance 340 nm; inhibition, % at 10 µM; hit rate 0.48% among 65,000;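 active = ranked among the strongest by inhibition in the single 10 µM screen, a fixed top-ranked set picked for dose follow-up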
PMK inhibit – blocks S. pneumoniae phosphomevalonate kinase. purified PMK, PK/LDH-coupled NADH absorbance 340 nm. inhibition, % at 10 µM. hit rate 0.49% among 65,000. AID 539;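 active = top-ranked compounds by inhibition in the single 10 µM screen, taking a fixed number of the strongest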
Hits are given with their value; i = inactive; nt = not tested or not shown; + = active, no number. Only some compounds are listed: those with a hit (about 6.6% of all), similar ones and a draw of the others.

SMILES	Autofluor 339	NADH coupling	Spn DPM-DC inh	MK inhibit	PMK inhibit
CCC1(C)Cc2c(c(=O)n(-c3ccccc3)c3ncnc(N)c23)CO1 (stereo unspecified)	i	i	i	i	i
O=C(CSc1ccc2nnc(-c3cccnc3)n2n1)NCC1CCCO1 (stereo unspecified)	i	i	i	i	i
N=c1c(C(=O)NCC2CCCO2)cc2c(=O)n3ccccc3nc2n1Cc1cccnc1 (stereo unspecified)	3.7	i	nt	i	i
O=c1oc2c(CN3CCOCC3)c(O)ccc2c2c1CCC2	3.58	i	nt	i	i
COc1ccc(OC)c(-c2cc(C(=O)Nc3c(C)nn(Cc4ccc(Cl)cc4)c3C)no2)c1	i	i	i	i	i
CCn1c(SCC(=O)c2[nH]c(C)c(C(C)=O)c2C)nnc1-c1cccs1	i	i	i	i	27
Cc1cc(Cl)ccc1OCCCC(=O)NC1CCN(C)CC1	i	i	i	i	i
COc1ccc(NC(=O)c2cnc3sccn3c2=O)cc1	i	i	i	i	i
N#CCCn1ncn(-c2ccccc2)c1=S	i	i	i	i	i
CC(=O)c1ccc(N2CCN(c3ccc(C(F)(F)F)cn3)CC2)cc1	i	i	i	i	40.0
COc1ccc2nc(NC(=O)c3cccc(OCc4c(C)noc4C)c3)sc2c1	4	i	nt	i	i
Cc1ccc(-c2nnn(CC(=O)N3CCN(c4ccccc4)CC3)n2)o1	i	i	i	i	i
CCC(=NCCN1CCNCC1)C1=C(O)CC(C)(C)CC1=O	i	i	i	i	i
Cc1c(O)ccc2c3c(c(=O)oc12)CCCC3	3.89	i	nt	i	i
COc1ccc(Cn2c3nc4ccccc4nc3c3c(=O)n(Cc4ccco4)c(C)nc32)cc1	i	i	i	i	i
CCS(=O)(=O)N1CCc2cc(OC)c(OC)cc2C1	i	i	i	i	i
CC(=O)Nc1ccccc1C(=O)N1CC(C)OC(C)C1 (stereo unspecified)	i	i	i	i	i
Cc1cccc(-c2c3c(=O)n(C)c(=O)n(C)c3cn2-c2ccc(O)cc2)c1	2.1	i	i	i	i
CCOc1cccc2cc(-c3nnc(NCc4ccco4)s3)c(=O)oc12	2.19	i	i	i	i
COC(=O)C1=C(CSCc2ccco2)NC(=O)NC1c1cc(C)ccc1C (stereo unspecified)	i	i	i	i	i
N#Cc1nc(-c2ccc(OCc3ccccc3)cc2)oc1N1CCC(C(N)=O)CC1	4	i	nt	i	i
CS(=O)(=O)N(CC(=O)N1CCN(c2ccccc2)CC1)C1CCCCC1	i	i	i	i	36
COc1cccc(CN2CCCC(C(=O)N3CCCCC3)C2)c1OC (stereo unspecified)	i	i	i	i	i
CC(C)NC(=O)CCNC(=O)c1ccc(F)cc1	i	i	i	i	i
CCc1cc(N2CCOCC2)cc2c1[nH]c1ccccc12	4	i	nt	i	i
SMILES	Autofluor 339	NADH coupling	Spn DPM-DC inh	MK inhibit	PMK inhibit
Cc1ccc(-c2nc3cnccn3c2Nc2ccccc2)o1	2.12	i	nt	i	i
COc1ccc2[nH]c(C(=O)O)c(NS(=O)(=O)c3ccc(OC)c(OC)c3)c2c1	2.2	i	i	i	i
COC(=O)Cc1c(C)c2ccc(OCC(C)=O)c(C)c2oc1=O	3.8	i	nt	i	i
COc1cccc(C2C(C(=O)c3sc(C)nc3C)=C(O)C(=O)N2CCN(C)C)c1OC (stereo unspecified)	i	i	i	i	i
O=C(Nc1nc(-c2ccccc2)cs1)c1ccc(Br)o1	i	i	i	i	i
O=C(O)CNCC1COc2ccccc2O1 (stereo unspecified)	i	i	i	i	i
CCOCc1cc(C)[nH]c(=O)c1C#N	4.5	i	nt	i	i
OCCN(Cc1ccccc1)Cc1ccc(F)c(F)c1	i	i	i	i	i
CCCCN(CCCNC(=O)C1CCN(S(=O)(=O)CC)CC1)c1ccccc1	i	i	i	i	i
COc1ccc(-c2nc(C#N)c(N3CCN(c4ccccc4)CC3)o2)cc1	i	i	i	i	i
COc1ccc2c(c1)CCc1c(C(=O)Nc3cc(C)n(Cc4ccc(Cl)cc4)n3)noc1-2	3.7	i	i	i	i
Cc1oc2cc(O)ccc2c(=O)c1N1C(=O)c2ccccc2C1=O	i	i	+	i	i
O=P1(c2ccccc2)C=Cn2c1cc1c2CCCC1 (stereo unspecified)	i	i	i	i	i
COCCN(C(=O)CCC(=O)Nc1ccccn1)C(C(=O)NC1CCCC1)c1ccc(OC)cc1 (stereo unspecified)	i	i	i	i	i
CCCCC(CC)Cn1c(N)c(C#N)c2nc3ccccc3nc21 (stereo unspecified)	5.02	i	nt	i	i
Cc1ccc2nc(-c3cccnc3)oc2c1	2.72	i	i	i	i
Cc1occc1-c1nnc(SCC(=O)NC(C)(C)C)n1C(C)c1ccccc1 (stereo unspecified)	i	i	i	i	i
Cc1cccc(NC(=O)c2cnc3sccn3c2=O)n1	i	i	i	+	i
COc1cccc(CSc2nc3sc(C)c(C)c3c(=O)n2Cc2ccco2)c1	i	i	i	i	i
Cc1onc(-c2ccccc2Cl)c1C(=O)Nc1cccc(-c2cn3cccnc3n2)c1	3.5	i	nt	i	i
COCC(=O)Nc1ccc(-c2cn3cccnc3n2)cc1	5.2	i	nt	i	i
Cn1c(=O)[nH]c(=O)c2c1nc(NCCCO)n2CCCc1ccccc1	i	i	i	i	i
c1ccc(-c2noc(-c3ccco3)n2)nc1	i	i	i	i	i
COc1cc(CN2CCN(C(=O)CC(C)C)CC2)cc(OC)c1OC	i	i	i	52	i
CCOc1ccc(-c2nc(C#N)c(NC3CC3)o2)cc1	3.8	i	nt	i	i
SMILES	Autofluor 339	NADH coupling	Spn DPM-DC inh	MK inhibit	PMK inhibit
COC(=O)CC(=O)CSc1nc(C)cc(C)c1C#N	3.8	i	nt	i	i
Cc1nc2ccccc2cc1C(=O)NCc1ccco1	i	i	i	i	i
Cc1oc2ccc(O)c(CN3CCOCC3)c2c1C(=O)c1ccc(Cl)cc1	i	i	i	i	i
O=C(CSc1nnc(Cc2ccccc2)o1)Nc1ccc(Br)cn1	i	i	i	i	i
Cn1c(NCCO)nc2c(c1=O)C1(CCCCC1)Cc1ccccc1-2	2.2	i	nt	i	i
Cc1cccc(NC(=O)Cn2c(=O)oc3ccccc32)c1	i	i	i	i	i
COC(=O)CSc1nnc2c3c4c(sc3nc(-n3nc(C)cc3C)n12)COC(C)(C)C4	2.7	i	i	i	i
Cn1c(=O)c2c(-c3ccccc3)n(-c3ccccc3O)cc2n(C)c1=O	2.2	i	i	i	i
Brc1ccc(-c2cn3cccnc3n2)cc1	3.4	i	nt	i	i
CCCC(=O)Nc1nn(C)c2nc3c(C)cccc3cc12	i	i	i	i	i
C=CCNc1nc2c(c(=O)[nH]c(=O)n2C)n1Cc1cccc(C)c1	i	i	i	i	i
Cc1c(-c2cccs2)[n+](=O)c2c(n1[O-])CCCC2	i	i	i	i	i
